Assay results published in paper PMC4336329 (PLoS ONE, 2015).
About 14,000 (4.5%) of roughly 310,000 compounds showed an effect of 50% or more. The effect is printed as a negative number. The entries come from a sample that favours strong results as a whole.

Each molecule was assayed against human ether-à-go-go-related gene (hERG) potassium channel (human, UniProt Q12809) (assay: primary screen, population patch clamp on CHO cells stably expressing hERG; higher = less effect of the substance).
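Note: peak tail current of the secondary pulse compared with the same well before compound.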

Sequence of human ether-à-go-go-related gene (hERG) potassium channel (Q12809 whole entry, looked up): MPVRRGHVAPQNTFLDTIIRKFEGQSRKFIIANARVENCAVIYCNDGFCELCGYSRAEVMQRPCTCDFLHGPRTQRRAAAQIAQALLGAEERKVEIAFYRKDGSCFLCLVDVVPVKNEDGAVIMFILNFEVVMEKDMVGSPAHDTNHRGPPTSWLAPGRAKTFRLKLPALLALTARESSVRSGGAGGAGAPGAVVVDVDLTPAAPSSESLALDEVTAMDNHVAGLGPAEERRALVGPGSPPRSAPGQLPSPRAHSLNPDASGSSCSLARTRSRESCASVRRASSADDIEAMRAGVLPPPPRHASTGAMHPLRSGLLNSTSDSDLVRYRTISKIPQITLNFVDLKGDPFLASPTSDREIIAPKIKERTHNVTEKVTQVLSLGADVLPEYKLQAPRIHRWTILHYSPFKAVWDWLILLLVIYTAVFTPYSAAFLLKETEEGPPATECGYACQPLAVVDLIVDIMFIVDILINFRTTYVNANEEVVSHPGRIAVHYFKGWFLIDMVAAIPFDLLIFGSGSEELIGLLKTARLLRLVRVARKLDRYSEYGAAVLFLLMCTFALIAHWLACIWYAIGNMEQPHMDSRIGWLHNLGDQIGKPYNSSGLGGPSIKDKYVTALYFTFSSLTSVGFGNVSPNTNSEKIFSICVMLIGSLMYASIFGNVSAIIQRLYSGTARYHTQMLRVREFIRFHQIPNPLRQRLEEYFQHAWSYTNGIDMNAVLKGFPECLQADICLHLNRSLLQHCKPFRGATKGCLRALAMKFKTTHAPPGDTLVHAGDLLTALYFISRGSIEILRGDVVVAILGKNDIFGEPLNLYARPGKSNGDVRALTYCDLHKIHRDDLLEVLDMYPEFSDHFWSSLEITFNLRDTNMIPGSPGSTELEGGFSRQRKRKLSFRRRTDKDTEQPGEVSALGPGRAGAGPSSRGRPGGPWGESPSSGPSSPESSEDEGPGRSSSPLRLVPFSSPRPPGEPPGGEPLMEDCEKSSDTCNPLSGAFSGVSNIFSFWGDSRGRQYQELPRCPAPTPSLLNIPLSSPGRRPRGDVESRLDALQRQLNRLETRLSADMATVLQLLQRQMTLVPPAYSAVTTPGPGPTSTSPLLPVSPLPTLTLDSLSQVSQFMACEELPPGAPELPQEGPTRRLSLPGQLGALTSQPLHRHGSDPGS

Compound	hERG current change (%, negative = inhibition) at 10uM [%]
Cc1ccc(NS(=O)(=O)c2ccc(C(=O)NNC(=O)c3ccccc3O)cc2)cc1	0.906
CCOC(=O)C1CCN(C(=O)c2cc(S(=O)(=O)N3CCOCC3)c(Cl)cc2Cl)CC1	-50.1
Cc1ccc(C(=O)N2CCC(C(=O)c3ccc(Cl)cc3)CC2)cc1	-68.4
CCOc1ccccc1NC(=O)NC1CC2CCCC(C1)N2Cc1nnnn1CCc1ccccc1 (stereo not drawn)	-5.67
CC(C)=CCCC(C)N(C=O)C(C)CCC=C(C)C (stereo not drawn)	-1.01
COc1cccc(C(=O)N2CCN(C(=O)Cc3ccccc3)CC2)c1.O=C(O)C(=O)O	-0.00122
CCCCn1nc(C(=O)N[C@@H](CCSC)c2nc3ccccc3[nH]2)c2ccccc2c1=O	-28.7
O=C(CSc1nnc(-c2ccco2)c(-c2ccco2)n1)Nc1ccccc1	-75.2
CCCCNc1nc2ccccc2n1CC(=O)Nc1ccc2c(c1)OCCO2	-10.2
CCn1cc(/C=N\NC(=O)Cc2ccc([N+](=O)[O-])cc2)c(C)n1	-25.1
O=C(Cc1ncc(C(F)(F)F)cc1Cl)N1CCN(c2ccccn2)CC1	-17.2
Cc1cc(NC(=O)CSCC(=O)N2CCN(c3cccc(C(F)(F)F)c3)CC2)no1	-11.3
Cc1ccc2nc(N(CCCN(C)C)C(=O)c3ccc(S(=O)(=O)N4CCCCCC4)cc3)sc2c1.Cl	-58
Cc1ccc(-c2ocnc2C(=O)N2CCOCC2)cc1	21.4
Cl.c1ccc(C(c2nnnn2Cc2ccco2)N2CCN(C3CCCC3)CC2)cc1 (stereo not drawn)	-53.5
Fc1ccccc1N1CCN(Cc2ccc3c(c2)OCO3)CC1	-26.8
O=C(CCCn1c(SCc2cccc(F)c2)nc2ccccc2c1=O)NCC1CCCO1 (stereo not drawn)	8.35
COc1ccc(C)cc1S(=O)(=O)N1CCCC(N2CCOCC2)C1 (stereo not drawn)	13.4
Cc1ccc2ccc(C(Nc3ccccn3)c3ccccc3)c(O)c2n1 (stereo not drawn)	-3.72
CCOc1ccc(C(=O)CCC(=O)N(CC)CC(=O)NCc2ccc(Cl)cc2)cc1	-70.3
CC(=O)Nc1ccc(NCc2cccs2)cc1	6.07

Compound	hERG current change (%, negative = inhibition) at 10uM [%]
Cc1cccc(NC(=S)N(C)C2CCCCC2)c1	5.51
COC(=O)c1c(SCC(=O)NC2CCCCC2)[nH]c2ccccc2c1=O	-0.717
CCCn1c(C(CO)Nc2nc(C)cs2)nc2ccccc21 (stereo not drawn)	-5.83
CN1CCc2c(sc(NC(=O)Cc3ccccc3)c2C#N)C1.Cl	-7.24
CCNc1nc(N2CCOCC2)nc(N(c2ccccc2)c2ccccc2)n1	-12.9
CN(C)CC1CCCCC1OC(=O)c1ccc(Cl)cc1 (stereo not drawn)	-28.5
CC1(c2nnc(Cc3ccccc3)o2)CC(c2ccccc2)=NO1 (stereo not drawn)	-18
CNc1nccc(-c2ccc(F)cc2)c1C#N	6.25
COc1ccc(CN2CCN(Cc3cc4ccccc4o3)CC2CCO)c(F)c1 (stereo not drawn)	-60.9
CNC(=S)N(Cc1cc2cc(C)cc(C)c2[nH]c1=O)C1CCCC1	-3.94
CCOC(=O)C1(CCOC)CCN(Cc2ccncc2)CC1	8.26
O=C(OC(C(=O)NCC1CCCO1)c1ccccn1)c1cccs1 (stereo not drawn)	1.83
CC(=O)c1cc2c(C)cc(=O)oc2cc1O	1.77
O=C(Cc1ccccc1)NCCS(=O)(=O)N1CCN(c2cccc(Cl)c2)CC1	-82.8
CCN(CC)S(=O)(=O)c1ccc2c(c1)N(CC(=O)N1CCCC1)C(=O)CO2	-5.64
C/C(=N\Nc1nc(N2CCOCC2)nc(N2CCOCC2)n1)c1cccc([N+](=O)[O-])c1	-4.76
CCn1c(SCC(=O)Nc2ccc(C(C)=O)cc2)nc2nc3c(cc2c1=O)COC(C)(C)C3	13.8
Cc1ccc(CN(C)CC(=O)Nc2ccccc2C(=O)NC2CC2)o1	-7.18
O=S(=O)(Nc1nc2ccccc2nc1NCC1CCCO1)c1ccccc1 (stereo not drawn)	2.43
COc1ccc(N2CCN(S(=O)(=O)c3ccc4c(c3)NC(=O)C(C)S4)CC2)cc1 (stereo not drawn)	6.85
C[C@@H](C(=O)NCc1ccc(S(C)(=O)=O)cc1)[C@H]1C[C@]1(C)[C@H](NC(=O)OCc1ccccc1)c1ccccc1	-35.4

Compound	hERG current change (%, negative = inhibition) at 10uM [%]
COc1ccc(CN(C(=O)c2ccco2)C2CC(C)N(C)CC2C)cc1 (stereo not drawn)	-53.4
CCn1c(SCC(=O)Nc2ccccc2)nc2nc3c(cc2c1=O)COC(C)(C)C3	-61.8
CN1CCN(c2ccc(NC(=O)c3ccc(Br)o3)cc2)CC1	-16.2
COc1ccccc1CN(C)S(=O)(=O)c1cccs1	4.72
Fc1cccc(CSc2nc3ncccc3[nH]2)c1	4.28
O=C(NCC1CCCN(C2Cc3ccccc3C2)C1)c1cccs1 (stereo not drawn)	-40.7
CCOc1ccc(N2C(=O)CC(N(CCc3ccc(OC)cc3)C(=O)c3cccc(F)c3)C2=O)cc1 (stereo not drawn)	-63
Cc1cc(=O)n2nc(N3CCC(C(=O)NCc4cccc(Br)c4)CC3)sc2n1	-51.4
O=C(NCCCN1CCCC1=O)c1csc2ccccc12	-28.2
Cc1ccnc(NS(=O)(=O)c2ccc(NC(=O)Cc3ccc(Cl)cc3)cc2)n1	14.3
CC(C)CCNC(=O)C(c1ccncc1)N(CC1CCCO1)C(=O)Cn1nnc(-c2ccc(F)cc2)n1 (stereo not drawn)	-64.8
CCOc1ccccc1N1CCN(C(=O)NCc2ccc(F)cc2)CC1	-9.29
CC(=O)Oc1cc2cccc(OC(C)=O)c(=O)c2c(OC(C)=O)c1OC(C)=O	1.34
CCOc1ccccc1C(=O)N(C)CC(=O)Nc1ccc(OC)cc1	12
COc1ccc(-c2sc(Nc3ccccc3)n[n+]2-c2ccc(F)cc2)cc1Br.[Cl-]	4.03
COc1cc2nc(CN3CCN(S(=O)(=O)c4ccc(Cl)cc4)CC3)[nH]c(=O)c2cc1OC	-58.2
COc1ccc(S(=O)(=O)N2CCN(CC(=O)c3ccc(O)c(O)c3)CC2)cc1	-45
NC(=O)C1CCN(C(=O)C2CC(=O)N(c3ccc(F)cc3)C2)CC1 (stereo not drawn)	13.7
Cl.O=c1[nH]c2ccccc2n1CCCN1CCCCC1	16.5
O=C(O)c1ccc(C(=O)O)c(C(=O)c2ccccc2)c1	1.72
O=C(Nc1ccc(N2CCOCC2)c(Cl)c1)c1ccc(F)cc1	-3.11

Compound	hERG current change (%, negative = inhibition) at 10uM [%]
C/C(=N/OC(=O)c1c(-c2c(Cl)cccc2Cl)noc1C)c1cnccn1	-1.72
CCCOc1ccc2oc(=O)c3c(c2c1)CCCN3C(=O)CN(C)Cc1ccccc1	-29.7
Cc1cc(NS(=O)(=O)c2ccc(NC(=O)CCc3ccccc3)cc2)no1	12.2
CCOC(=O)CNC(=O)C1CCN(S(=O)(=O)c2ccc(-c3nn[nH]n3)cc2)CC1	8.58
Cc1ccc(N2CCN(CC(O)COC3CCCCC3)CC2)cc1 (stereo not drawn)	-56.1
Cc1nnc(SCC(=O)Nc2ccc(N3CCOCC3)cc2)n1-c1ccccc1	-14.5
O=C(CN1CCN(S(=O)(=O)N2CCOCC2)CC1)Nc1cc(Cl)ccc1Cl	-55.2
COc1ccc(CSc2n[nH]c(C)n2)cc1[N+](=O)[O-]	26.2
COc1ccc(CC(=O)Nc2cccc(-c3ccc4nnc(C)n4n3)c2)cc1OC	-0.118
O=C(NCCN1CCOCC1)c1cccc(S(=O)(=O)N(Cc2ccccc2)c2ccccc2)c1	-19.3
COCCCNCCCCOc1cccc(Br)c1.O=C(O)C(=O)O	-19.3
CCC(C)(C)n1nnnc1C(C(C)C)N1CCN(C(=O)c2ccco2)CC1 (stereo not drawn)	-29.7
[O-]c1ccccc1-[n+]1c(-c2ccccc2)cc(-c2ccccc2)cc1-c1ccccc1	-71.1
O=C(N/N=C/C(Br)=C/c1ccccc1)c1ccccc1F	-38.5
CN1CCN(C(=O)c2c(O)c3cccc4c3n(c2=O)CCC4)CC1.Cl	6.48
Cc1ccccc1OCC(=O)NCCc1nc2ccccc2[nH]1	-9.27
Cl.c1ccc(-c2ccccc2OCCOCCN2CCc3ccccc3C2)cc1	-28.7
O=c1c2cc([N+](=O)[O-])ccc2nc2n1CCCC2	4.82
CCN(CC)c1ncc(C#N)c(N)n1	8.37
CS(=O)(=O)Nc1ccc(C(=O)N2CCN(c3ccccc3)CC2)cc1	-61.9
Cc1ccc(S(=O)(=O)N2CCN(C(=O)COC(=O)CCc3ccccc3)CC2)c(C)c1	-8.38
